High-throughput results deposited in PubChem by Broad Institute.
An excerpt weighted towards active compounds, which were near 2.2% of everything screened.
Shn3 inh set2: reduction of Shn3 3'UTR firefly luciferase signal, primary screen, Schnurri-3 inhibitor project, cell-based, Clone20 osteoblasts, set 2; Clone20 osteoblast Shn3 3'UTR firefly luciferase, 24 h; 360,000 compounds, 0.52% hits; inhibition, % at 12.5 µM;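 active = mean inhibition of at least 75% with every replicate also reaching 75%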;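 note: 0% = median of neutral control wells and 100% = pilot-screen positive control compound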
EWS-Fli block: EWS/Fli-driven NR0B1 reporter inhibitors, primary screen, A673 cells, NR0B1 luciferase, luminescence, MLPCN library; 350,000 compounds, 0.67% hits; inhibition, % at 12.6 µM; viability-normalised;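 active = mean inhibition of at least 50% after viability correction, with every replicate also passing that limit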;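 note: firefly luciferase signal divided by Alamar Blue viability fluorescence both relative to DMSO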
LGR2 antag: inhibitors of bursicon-induced LGR2 CRE-luciferase signal, primary screen, cell-based, HEK293, CRE-luciferase reporter, bursicon stimulation; Drosophila bursicon receptor LGR2 (rickets); bursicon-stimulated, 4 h; inhibition, % at 9.99 µM; 380,000 compounds, 0.35% hits; AID 720647, 2013;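 active = drop in luminescence signal, shown as inhibition above about 50% in the replicate tests, limit read from the data, passing the limit was not always enough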;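 note: agonist challenge used bursicon conditioned medium at about half maximal strength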
PAX8 reporter: inhibitors of PAX8-driven TPO luciferase reporter, primary screen, RMG-I cells, single concentration | SteadyGlo, 24 h | inhibition, % at 12.6 µM | 360,000 compounds, 1.2% hits;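 active = mean replicate inhibition at least 60% with every replicate also reaching 60%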;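 note: luciferase light reporting Pax8 driven TPO promoter activity; plate controls were median of neutral control wells for no effect and mitoxantrone controls for full effect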
MITF TRPM1 inh: inhibitors of MITF-dependent TRPM1 promoter reporter, primary screen, cell-based, SK-MEL-5, single point, luciferase | SK-MEL-5 TRPM1 promoter luciferase, 24 h | inhibition, % at 12.5 µM | 330,000 compounds, 0.83% hits | AID 488899, 2010;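 active = mean inhibition across replicates of 60% or more, whatever share of single replicates reaches that level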
EBV LMP1 NFkB: EBV LMP1-driven NF-kappaB luciferase reporter inhibitors, primary screen, cell-based, luminescence, single point; inhibition, % at 12.5 µM; 350,000 compounds, 0.69% hits; AID 504558, 2011; LMP1-induced NF-kappaB luciferase reporter cells; in the data active = inhibition above about 41%;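 note: 0% = neutral control wells and 100% = reference inhibitor control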
Starred values were filed as active, the others as inactive.

`Cc1ccc(/C(O)=C/C(=O)C(=O)NNC(=O)C(O)(c2ccccc2)c2ccccc2)cc1` gave Shn3 inh set2 -1, MITF TRPM1 inh 15 and EBV LMP1 NFkB -5.
Screening O=C(C[C@@H]1CC[C@H](NC(=O)c2ccncc2)[C@H](CO)O1)Nc1ccccc1 returned EWS-Fli block -5, LGR2 antag 2 and PAX8 reporter 4.
`CCc1ccc(NC(=O)C2CCN(C(=O)N3CCOc4ccccc43)CC2)cc1` gave Shn3 inh set2 20, EWS-Fli block 10, LGR2 antag 8, PAX8 reporter 3 and EBV LMP1 NFkB -10.
For CCc1ccc(-c2nc(CSCC(=O)NCc3ccco3)c(C)o2)cc1 the results were Shn3 inh set2 46, EWS-Fli block 84*, LGR2 antag 1, PAX8 reporter 64*, MITF TRPM1 inh 36 and EBV LMP1 NFkB 19.
COc1ccc2c(c1)C(CC(C)=O)N(c1ccc(-c3cnc(OC)nc3)cc1)C(c1ccsc1)=C2 (stereo unspecified) was read as EWS-Fli block 15, LGR2 antag -19 and PAX8 reporter 12.
Oc1ccc(-c2csc(Nc3ccccn3)n2)cc1O was read as Shn3 inh set2 -75, EWS-Fli block 18, LGR2 antag -49, PAX8 reporter -37, MITF TRPM1 inh -18 and EBV LMP1 NFkB 6.
CC(=O)Nc1ccc(C=NNc2nnc(NN=Cc3ccc(NC(C)=O)cc3)c3ccccc23)cc1 was read as Shn3 inh set2 8, EWS-Fli block 29, LGR2 antag inconclusive, PAX8 reporter -13, MITF TRPM1 inh -1 and EBV LMP1 NFkB 45*.
C[C@@H]1CN([C@H](C)CO)C(=O)c2cc(C3=CCCCC3)cnc2O[C@H]1CN(C)C(=O)c1cccnc1 was read as EWS-Fli block -15 and LGR2 antag 1.
`CCCC#Cc1ccc2c(c1)O[C@@H](CN(C)Cc1ccccc1)[C@H](C)CN([C@H](C)CO)S2(=O)=O` gave EWS-Fli block 0, LGR2 antag 22 and PAX8 reporter -27.
Screening C[C@@H]1CN([C@@H](C)CO)C(=O)Cc2cc(NC(=O)Nc3ccc(C(F)(F)F)cc3)ccc2O[C@H]1CN(C)C(=O)Nc1ccc(C(F)(F)F)cc1 returned EWS-Fli block 1, LGR2 antag -6 and PAX8 reporter 78*.
For O=C(Nc1ccc2c(c1)[C@@H]1C[C@@H](CC(=O)N3CCc4ccccc4C3)O[C@@H](CO)[C@@H]1O2)Nc1ccccc1F the results were EWS-Fli block 3, LGR2 antag 28 and PAX8 reporter 64*.
COC(=O)[C@@]12C[C@@H](CC(=O)N3CCN(C(=O)c4ccco4)CC3)C(=O)N(Cc3ccccc3)C1=CCC(C)(C)C2 was read as EWS-Fli block -8, LGR2 antag -4 and PAX8 reporter 88*.
Cc1ccc(/C=C2\SC(=S)N(CCCC(=O)Nc3cccnc3)C2=O)cc1 was read as Shn3 inh set2 72, MITF TRPM1 inh 25 and EBV LMP1 NFkB 72*.
`Cc1nnc(NC(=O)CSc2nc3c(c(=O)n2CCc2ccccc2)SC(C)C3)s1` (stereo unspecified) gave Shn3 inh set2 27, EWS-Fli block 5, LGR2 antag 9, PAX8 reporter 11 and EBV LMP1 NFkB -4.
For CN1CCN(CCCNC(=O)c2ccc(/C=C3\Oc4ccccc4N(Cc4ccccc4F)C3=O)cc2)CC1 the results were Shn3 inh set2 3, EWS-Fli block 20, LGR2 antag -12, PAX8 reporter 13, MITF TRPM1 inh 34 and EBV LMP1 NFkB -6.
Screening CN(C)CC(=O)Nc1ccc2c(c1)[C@@H]1C[C@H](CC(=O)NCc3cccnc3)O[C@H](CO)[C@@H]1O2 returned EWS-Fli block 0 and LGR2 antag -2.
`C#CCn1c(S(=O)(=O)Cc2ccc(F)cc2)nc(-c2ccccc2)c1-c1ccccc1` gave Shn3 inh set2 21, MITF TRPM1 inh -17 and EBV LMP1 NFkB 43*.
O=C(Cn1cc(C(F)(F)F)ccc1=O)Nc1ccc2c(c1)OCO2 was read as Shn3 inh set2 13, EWS-Fli block 0, LGR2 antag -11, PAX8 reporter 95* and EBV LMP1 NFkB 0.
Screening O=C(C[C@@H]1CC[C@@H]2[C@H](COC[C@@H](O)CN2Cc2cc(F)ccc2F)O1)N[C@@H]1CCN(Cc2ccccc2)C1 returned EWS-Fli block 10, LGR2 antag 14 and PAX8 reporter 16.
Screening O=C(O)c1ccc(Nc2nc3c(s2)CCCC3)cc1 returned Shn3 inh set2 28, EWS-Fli block 67*, LGR2 antag inconclusive, PAX8 reporter 67*, MITF TRPM1 inh 64* and EBV LMP1 NFkB 39.
CCN(CC)C(=O)[C@H]1C[C@H](CC(=O)NCc2ccc(OC)c(OC)c2)C(=O)N2CCc3c([nH]c4cc(CCC(=O)N(C)C)ccc34)[C@]12C was read as Shn3 inh set2 -7, EWS-Fli block 1, LGR2 antag -20, PAX8 reporter -4, MITF TRPM1 inh -2 and EBV LMP1 NFkB -1.
For CCOC(=O)OC(C)OC(=O)[C@@H]1N2C(=O)[C@@H](NC(=O)[C@H](N)c3ccccc3)[C@H]2SC1(C)C (stereo partly specified) the results were Shn3 inh set2 9, EWS-Fli block 1, PAX8 reporter -8, MITF TRPM1 inh 0 and EBV LMP1 NFkB 56*.
C/C=C/c1cnc2c(c1)C(=O)N([C@@H](C)CO)C[C@H](C)[C@H](CN(C)Cc1cccc(C(=O)O)c1)O2 was read as EWS-Fli block -4, LGR2 antag 23 and PAX8 reporter -14.
Screening C=CCN=C1NN=C(c2cc(C)n(CC=C)c2C)CS1 returned Shn3 inh set2 72, EWS-Fli block 80*, LGR2 antag 12, PAX8 reporter 15, MITF TRPM1 inh 84* and EBV LMP1 NFkB 53*.
Screening Cc1ccc(-c2nc3cccnc3o2)cc1NC(=O)COc1ccc(C(C)(C)C)cc1 returned Shn3 inh set2 95*, MITF TRPM1 inh -3 and EBV LMP1 NFkB 81*.
